VP16 counter – inhibits Gal4-VP16 luciferase reporter, ROR gamma counter-screen. Drosophila S2 Gal4-VP16 UAS-luciferase, luminescence, 20 h. Potency, µM (doses to about 53.6 µM), for the others: top-dose activity, negative = inhibition, most hits filed as inhibitors. 310,000 compounds, 3.5% hits. AID 2546;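 also: Gal4-VP16 expression switched on by copper sulfate through the metallothionein promoter; potency is read from the fitted curve at half-maximal effect; % is scaled to controls: 0 for no effect and ±100 for the full control effect; nearly all actives have a fitted effect of over 50% in size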
ELG1 repair inh – ELG1-dependent DNA repair inhibition | HEK293T ELG1-luciferase reporter, luminescence, 16 h; DNA damage induced by 5-fluorouridine | Potency, µM (doses to about 46.1 µM), for the others: at the highest dose activity change, negative = inhibition, actives largely listed as inhibitors | 330,000 compounds, 2.3% hits; also: potency is read from the fitted curve at half-maximal effect; % is scaled to controls: 0 for no effect and ±100 for the full control effect; nearly all actives have a fitted effect of over 55% in size
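Overnight (16 hr) co-exposure of 2,000 cells/well to 5-fluorouridine and compound at 37 °C preceded detection. Luciferase was quantified via ONE-Glo luminescence; loss of signal denotes inhibition.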
Giardia killer – kills Giardia lamblia. Giardia lamblia trophozoite viability. activity change, % at 7.66 µM, hits read low. 340,000 compounds, 0.15% hits. AID 540267; in the data active = activity change below about -80%; inconclusive = between about -30% and that limit;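 also: parasites exposed to compound for two days anaerobically before the ATP read; % is scaled to controls: 0 for no effect and ±100 for the full control effect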
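Viability, read as ATP luminescence: trophozoites at 100 cells/well, compound added, 48 hrs anaerobic at 37 deg C, then 15-30 min room-temperature development before reading.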
BRCA1 expr act – increases BRCA1 expression | MCF7-BRCA1-FFLuc reporter, luminescence, 48 h; response scale: scaled: vehicle 0%, 10 µM genistein 100% | Potency, µM (top dose mostly 46.1 µM), without a hit: at the highest dose activation, actives largely listed as activators | 380,000 compounds, 1.1% hits | AID 624202; also: potency is read from the fitted curve at half-maximal effect; nearly all actives have a fitted effect of over 80% in size
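Compounds are tested at multiple concentrations on MCF7 BRCA1-luciferase reporter cells seeded at 2000 per well; after 48 h, a single luminescence end-point is taken and curves fitted to the normalized data.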
p53 reactivator – re-activators of mutant p53; H1299 p53-A138V BP100-luciferase reporter, luminescence, 24 h; AID 504706; Potency, µM (series often up to 92.2 µM), inactives show at the top dose activity change, positive = activation, actives largely listed as activators; 320,000 compounds, 0.063% hits; also: potency is read from the fitted curve at half-maximal effect; % of control where 0% means no effect; nearly all actives have a fitted effect of over 45% in size
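H1299 (p53-null), stable ts p53-A138V + BP100-Luc; 1000 cells/well, Opti-MEM/10% FBS; cpd 4 pt, 1:5; 24 h, 37 deg C, 5% CO2; detection reagent 10 min RT; luminescence.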
RORg inh – inhibitors of mouse ROR gamma transcriptional activity | P51450 | Drosophila S2 Gal4-RORgamma UAS-luciferase reporter, 20 h | Potency, µM (top dose mostly 53.6 µM), without a hit: at the highest dose activity change, negative = inhibition, hits mostly inhibitors | 310,000 compounds, 5.4% hits; also: potency is read from the fitted curve at half-maximal effect; % is scaled to controls: 0 for no effect and ±100 for the full control effect; nearly all actives have a fitted effect of over 60% in size
Target sequence (P51450 whole entry, looked up, the tested form may be a part): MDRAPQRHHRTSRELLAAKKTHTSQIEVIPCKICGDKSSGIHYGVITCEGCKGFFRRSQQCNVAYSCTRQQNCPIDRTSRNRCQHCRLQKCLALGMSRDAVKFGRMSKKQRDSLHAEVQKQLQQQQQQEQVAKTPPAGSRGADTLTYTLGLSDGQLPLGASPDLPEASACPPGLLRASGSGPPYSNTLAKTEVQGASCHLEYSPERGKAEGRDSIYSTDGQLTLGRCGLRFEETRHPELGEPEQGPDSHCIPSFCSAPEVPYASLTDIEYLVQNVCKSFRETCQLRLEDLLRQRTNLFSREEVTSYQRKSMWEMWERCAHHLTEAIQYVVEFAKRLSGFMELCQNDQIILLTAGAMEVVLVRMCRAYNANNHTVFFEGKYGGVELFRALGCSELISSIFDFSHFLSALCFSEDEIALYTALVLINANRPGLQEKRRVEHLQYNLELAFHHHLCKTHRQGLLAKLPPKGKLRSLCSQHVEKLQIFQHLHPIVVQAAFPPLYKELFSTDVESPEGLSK
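Compounds are pin-transferred onto Drosophila Schneider cells expressing a copper-inducible Gal4–ROR gamma transactivation domain fusion. After 1 hr, copper sulfate is added to 700 uM final; luciferase is read 20 hr later.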
Numbers without * were called inactive; ? = inconclusive; . = no result given; [ ] = remark or other dose. Sampled rows, rich in hits. Any-hit rate of the full collection: about 7.6%. Unless noted, calls follow the shape of the dose curve; as a rule, active = well fitted curve in the direction sought with a large enough effect; inconclusive = small, poorly fitted or top-dose-only effect, or another doubt; inactive = no such curve, though single readings can be large; an effect the other way counts as inactive or inconclusive.

SMILES	VP16 counter	ELG1 repair inh	Giardia killer	BRCA1 expr act	p53 reactivator	RORg inh
Cc1nc([N+](=O)[O-])cn1CCCCN1C(=O)c2ccccc2C1=O	-2%	-1%	-15	-5%	.	7%
COc1ccc(/C=N/NC(=O)c2ccccc2O)cc1COc1ccccn1	6%	23%	-1	8%	0%	-9%
CCN1C(=O)/C(=C/c2cccs2)N(C)C1=S	2%	?	6	-19%	2%	-6%
Cc1cccc(/C=N\Nc2cn[nH]c(=O)c2Cl)c1	16%	?	2	18%	-2%	1%
COc1ccc2nc(C)cc(SCC(=O)N/N=C/c3ccccc3)c2c1	10%	-14%	?	-37%	-6%	-5%[10 µM]
CC1Cc2cc(S(=O)(=O)N3CCCCC3)ccc2N1C(=O)C1CCC1 (configuration not stated)	8%	-18%	8	2%	-12%	20%
O=C(NC(=S)Nc1cccnc1Cl)c1ccco1	-7%	?	?	10µM*	22%	?
Cn1c(N)c(C(=O)CSc2ccc3c(c2)OCCO3)c(=O)n(C)c1=O	?	?	-28	21%	21%	?
COc1ccccc1-c1cncnc1NCCc1cnc[nH]1	-2%	.	.	.	.	-4%
Cc1cccc(Cn2c(N3CCN(C)CC3)nc3c2c(=O)n(C)c(=O)n3C)c1	-9%	-4%	19	-13%	.	2%[1.91 µM]
CN1CCN(c2nc3c(c(=O)[nH]c(=O)n3C)n2Cc2ccccc2F)CC1	.	9%	0	-6%	.	.
CN(CC(O)CON=C1c2ccccc2-c2ccccc21)S(=O)(=O)c1ccc(Br)cc1 (configuration not stated)	?	21µM*	-1	-83%	-1%	29%
CCOc1ccccc1N1C(=O)CC(Sc2n[nH]c(-c3ccccc3)n2)C1=O (configuration not stated)	-71%	4%	5	-26%	24%	3.5µM*
Nc1ccc(C(=O)N/N=C/c2cn(Cc3ccc(F)cc3)c3ccccc23)cc1	?	-7%	-7	14%	-2%	-142%
CCOc1ccc2nc(NC(=O)c3cnc(C)cn3)sc2c1	5.6µM*	2%	-28	20%	-3%	1.8µM*
Fc1ccc(-c2cnc3n2CCCCC3)cc1	-15%	?	4	-4%	0%	11µM*
Cn1c2ccccc2c(=O)c2ccc(C#Cc3ccccn3)cc21	16µM*	?	8	11µM*	14%	11µM*
Cc1cc(C)cc(NC(=S)Nc2cccc3ccccc23)c1	22%	?	-4	-11%	18%	22%
CC1CCCN(C(=O)CSc2cnc3ccccc3n2)C1 (configuration not stated)	-1%	?	3	11µM*	29%	-1%
COc1ccccc1NC(=O)c1cc2n(n1)C(C(F)(F)F)CC(c1ccc3c(c1)OCO3)N2 (configuration not stated)	-6%	16µM*	8	-7%	-9%	-2%
FC(F)(F)c1cccc(NC(=S)NCc2ccccn2)c1	7.1µM*	15%	10	9%	2%	3.5µM*
COc1ccc(Nc2c3c(nc4ccccc24)CCC3)c(OC)c1	2%	?	-4	-80%	-3%	1%
COc1ccc(Nc2nc(NCC3CCCO3)c3ccccc3n2)c(OC)c1 (configuration not stated)	-1%	13µM*	3	-33%	-7%	-9%
Cc1c(C(=O)OCc2nnc(-c3ccccc3)o2)oc2ccccc12	.	-6%	-15	-8%	2%	.
Cn1c(-c2cccc(Br)c2)cnc1NCc1cccc(F)c1	.	.	.	-37%	.	.
